In PubChem BioAssay AID1159580 (chemical genetic matrix, 2015):
In all, about 5,500 compounds went through this assay and about 2,000 (36%) were called active. Inconclusive results (about 18%) are left out. Cut-off read from the data, not from the text of the source: active = normalized growth mostly below about 0.91 (no sharp cut-off); inconclusive = no clear call, values can overlap the other calls; inactive = mostly above about 0.92. This is one part of the list.

Test: chemical genetic growth profiling, strain panel (AID 1159580);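 note: tested at 20 µM; growth read once vehicle control cultures reached saturation at 30 °C; 1 = growth at the plate median or of vehicle wells; lower values mean less growth of the strain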
Conditions: growth OD

Measured: normalized growth

NCCCC[C@H](N[C@@H](CCc1ccccc1)C(=O)O)C(=O)N1CCC[C@H]1C(=O)O
inactive: S. cerevisiae deletion strains, locus YKL009W, strain mrt4, hits give low values 0.973 | S. cerevisiae deletion strains, locus YKL068W, hits give low values 0.99 | S. cerevisiae deletion strains, locus YKL085W, strain MDH1 (second series), hits give low values 0.993 | S. cerevisiae deletion strains, locus YKL085W, strain MDH1, hits give low values 0.993 | S. cerevisiae deletion strains, locus YKL160W, strain elf1, hits give low values 0.999 | S. cerevisiae deletion strains, locus YKL190W, strain CNB1, hits give low values 0.981 | S. cerevisiae deletion strains, locus YKR001C, strain vps1, hits give low values 1.01 | S. cerevisiae deletion strains, locus YKR026C, strain gcn3, hits give low values 1.04 | S. cerevisiae deletion strains, locus YKR091W, strain srl3, hits give low values 1.01 | S. cerevisiae deletion strains, locus YLL001W, strain dnm1, hits give low values 1 | S. cerevisiae deletion strains, locus YLL026W, hits give low values 0.994 | S. cerevisiae deletion strains, locus YLL041C, strain sdh2, hits give low values 0.97 | S. cerevisiae deletion strains, locus YLR027C, strain aat2, hits give low values 0.998 | S. cerevisiae deletion strains, locus YLR039C, strain RIC1, hits give low values 0.985 | S. cerevisiae deletion strains, locus YLR058C, strain SHM2, hits give low values 0.984 | S. cerevisiae deletion strains, locus YLR102C, strain apc9, hits give low values 0.996 | S. cerevisiae deletion strains, locus YLR113W, strain HOG1, hits give low values 1.01 | S. cerevisiae deletion strains, locus YLR221C, strain rsa3, hits give low values 0.981 | S. cerevisiae deletion strains, locus YLR258W, strain gsy2, hits give low values 1.01 | S. cerevisiae deletion strains, locus YLR262C, strain YPT6 (second series), hits give low values 1.01 | S. cerevisiae deletion strains, locus YLR262C, strain YPT6, hits give low values 0.94 | S. cerevisiae deletion strains, locus YLR268W, strain sec22, hits give low values 1 | S. cerevisiae deletion strains, locus YLR320W, strain mms22, hits give low values 1.03 | S. cerevisiae deletion strains, locus YLR330W, strain CHS5, hits give low values 0.994 | S. cerevisiae deletion strains, locus YLR342W, strain FKS1 (second series), hits give low values 1.05 | S. cerevisiae deletion strains, locus YLR342W, strain FKS1, hits give low values 1 | S. cerevisiae deletion strains, locus YLR357W, strain rsc2, hits give low values 1.04 | S. cerevisiae deletion strains, locus YLR370C, strain arc18, hits give low values 0.971 | S. cerevisiae deletion strains, locus YLR371W, strain rom2, hits give low values 1 | S. cerevisiae deletion strains, locus YLR384C, strain iki3, hits give low values 0.978 | S. cerevisiae deletion strains, locus YLR418C, strain cdc73, hits give low values 1 | S. cerevisiae deletion strains, locus YML016C, strain PPZ1, hits give low values 0.992 | S. cerevisiae deletion strains, locus YML032C, strain rad52, hits give low values 0.999 | S. cerevisiae deletion strains, locus YML120C, strain ndi1, hits give low values 0.976 | S. cerevisiae deletion strains, locus YML124C, strain tub3, hits give low values 0.995 | S. cerevisiae deletion strains, locus YMR058W, strain fet3, hits give low values 1.02 | S. cerevisiae deletion strains, locus YMR078C, strain ctf18, hits give low values 0.998 | S. cerevisiae deletion strains, locus YMR125W, strain sto1, hits give low values 1.04 | S. cerevisiae deletion strains, locus YMR129W, hits give low values 0.964 | S. cerevisiae deletion strains, locus YMR205C, strain PFK2, hits give low values 0.984 | S. cerevisiae deletion strains, locus YMR223W, strain ubp8, hits give low values 0.983 | S. cerevisiae deletion strains, locus YMR231W, strain pep5, hits give low values 1.02 | S. cerevisiae deletion strains, locus YMR307W, strain GAS1, hits give low values 1.05 | S. cerevisiae deletion strains, locus YNL067W, strain RPL9B, hits give low values 0.964 | S. cerevisiae deletion strains, locus YNL071W, strain lat1, hits give low values 1.02 | S. cerevisiae deletion strains, locus YNL128W, strain TEP1, hits give low values 0.989 | S. cerevisiae deletion strains, locus YNL153C, strain GIM3, hits give low values 0.955 | S. cerevisiae deletion strains, locus YNL183C, strain NPR1, hits give low values 0.96 | S. cerevisiae deletion strains, locus YNL209W, strain ssb2, hits give low values 1.01 | S. cerevisiae deletion strains, locus YNL233W, strain BNI4, hits give low values 0.975 | S. cerevisiae deletion strains, locus YNL248C, strain rpa49, hits give low values 1.01 | S. cerevisiae deletion strains, locus YNL250W, strain rad50, hits give low values 0.982 | S. cerevisiae deletion strains, locus YNL271C, strain bni1, hits give low values 0.997 | S. cerevisiae deletion strains, locus YNL298W, strain CLA4, hits give low values 0.993 | S. cerevisiae deletion strains, locus YNL307C, strain MCK1, hits give low values 1.01 | S. cerevisiae deletion strains, locus YNL322C, strain KRE1 (second series), hits give low values 1.02 | S. cerevisiae deletion strains, locus YNL322C, strain KRE1, hits give low values 0.993 | S. cerevisiae deletion strains, locus YNR049C, strain mso1, hits give low values 0.964 | S. cerevisiae deletion strains, locus YNR052C, strain pop2, hits give low values 1.01 | S. cerevisiae deletion strains, locus YOL006C, strain TOP1, hits give low values 0.922 | S. cerevisiae deletion strains, locus YOL012C, strain htz1 1.17 | S. cerevisiae deletion strains, locus YOL147C, strain pex11, hits give low values 0.988 | S. cerevisiae deletion strains, locus YOR001W, strain rrp6, hits give low values 0.967 | S. cerevisiae deletion strains, locus YOR061W, strain CKA2, hits give low values 0.956 | S. cerevisiae deletion strains, locus YOR069W, strain VPS5, hits give low values 0.998 | S. cerevisiae deletion strains, locus YOR070C, strain gyp1, hits give low values 0.941 | S. cerevisiae deletion strains, locus YOR080W, strain dia2, hits give low values 0.992 | S. cerevisiae deletion strains, locus YOR083W, strain WHI5, hits give low values 1.01 | S. cerevisiae deletion strains, locus YOR106W, strain vam3, hits give low values 1 | S. cerevisiae deletion strains, locus YOR136W, strain idh2, hits give low values 0.994 | S. cerevisiae deletion strains, locus YOR144C, strain elg1, hits give low values 0.998 | S. cerevisiae deletion strains, locus YOR184W, strain ser1, hits give low values 1 | S. cerevisiae deletion strains, locus YOR231W, strain MKK1, hits give low values 1.04 | S. cerevisiae deletion strains, locus YOR265W, strain rbl2, hits give low values 0.987 | S. cerevisiae deletion strains, locus YOR270C, strain vph1, hits give low values 1.04 | S. cerevisiae deletion strains, locus YOR290C, strain snf2, hits give low values 1.02 | S. cerevisiae deletion strains, locus YOR316C, strain cot1, hits give low values 1 | S. cerevisiae deletion strains, locus YPL051W, strain arl3, hits give low values 1.01 | S. cerevisiae deletion strains, locus YPL078C, strain atp4, hits give low values 1.02 | S. cerevisiae deletion strains, locus YPL106C, strain sse1, hits give low values 0.949 | S. cerevisiae deletion strains, locus YPL240C, strain hsp82, hits give low values 0.986 | S. cerevisiae deletion strains, locus YPL256C, strain CLN2, hits give low values 1.02 | S. cerevisiae deletion strains, locus YPR119W, strain clb2, hits give low values 0.994 | S. cerevisiae deletion strains, locus YPR141C, strain kar3, hits give low values 0.985 | S. cerevisiae deletion strains, locus YPR163C, strain tif3, hits give low values 0.988 | S. cerevisiae deletion strains, locus YPR167C, strain met16, hits give low values 0.999 | S. cerevisiae deletion strains, strain wtn01, hits give low values 0.998 | S. cerevisiae strains, strain wild type, hits give low values 0.982
